Compounds with a hit are over-represented: about 2.4% of the library has one in this group of screens.
Cruzain inh noDet: qHTS Assay for Promiscuous and Specific Inhibitors of Cruzain (without detergent). Cruzipain (Trypanosoma cruzi), P25779. purified cruzain, Z-FR-AMC fluorescence, no detergent. Potency, µM, without a hit: max response, negative = inhibition, actives largely listed as inhibitors. 200,000 compounds, 2.3% hits;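 also: plate controls were enzyme without inhibitor for no effect and buffer without enzyme for full effect; nearly all actives have a fitted effect of over 40% in size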
Target sequence (P25779 123-467 limits assumed): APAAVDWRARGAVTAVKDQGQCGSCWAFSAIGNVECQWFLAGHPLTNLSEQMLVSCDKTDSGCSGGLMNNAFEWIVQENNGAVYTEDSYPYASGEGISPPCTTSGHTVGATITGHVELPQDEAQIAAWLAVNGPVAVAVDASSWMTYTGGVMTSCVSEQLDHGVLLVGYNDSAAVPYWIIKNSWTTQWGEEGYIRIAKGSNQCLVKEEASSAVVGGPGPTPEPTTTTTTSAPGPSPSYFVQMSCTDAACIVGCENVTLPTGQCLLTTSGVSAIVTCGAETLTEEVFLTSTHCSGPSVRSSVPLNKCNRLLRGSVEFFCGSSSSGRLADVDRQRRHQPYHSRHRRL
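Detergent-free condition (0.00005% Triton X-100) in acetate buffer pH 5.5 with DTT. 1.5 nM enzyme and compound were pre-mixed 15 min, then 2 uM Z-FR-AMC substrate added; reaction progress from fluorescence change between first and third reads (60 s).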
Cruzain inh Det: qHTS Assay for Promiscuous and Specific Inhibitors of Cruzain (with detergent); 200,000 compounds, 0.43% hits; Potency, µM, without a hit: max response, negative = inhibition, actives largely listed as inhibitors; Cruzipain (Trypanosoma cruzi), P25779; purified cruzain, Z-FR-AMC fluorescence, 0.01% Triton;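 also: plate controls were neutral wells for no effect and buffer without enzyme for full effect; nearly all actives have a fitted effect of over 40% in size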
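Sodium acetate buffer (100 mM, pH 5.5) containing 5 mM DTT and 0.01% Triton X-100 hosted 1.5 nM cruzain and test compound for 15 min at room temperature. Cleavage of 2 uM Z-FR-AMC was then tracked by fluorescence.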
Starred values were filed as active, the others as inactive; ? = inconclusive. Calls follow the shape of the dose curve; as a rule, active = well fitted curve in the direction sought with a large enough effect; inconclusive = small, poorly fitted or top-dose-only effect, or another doubt; inactive = no such curve, though single readings can be large; an effect the other way counts as inactive or inconclusive. Potency is read from the fitted curve at half-maximal effect.

SMILES	Cruzain inh noDet	Cruzain inh Det
O=C(Nc1ncc(Cc2cccc(C(F)(F)F)c2)s1)c1ccc(-c2cccc([N+](=O)[O-])c2)o1	10µM*	-4%
Cn1c(=O)c2c(nc(N/N=C/c3ccc(OC(=O)c4ccco4)cc3)n2Cc2ccccc2Cl)n(C)c1=O	32µM*	?
COc1ccc(C)cc1NC(=O)CN1c2ccccc2S(=O)(=O)c2ccccc21	-22%	0%
O=C1CSC2(C(=O)N(Cc3ccccc3F)c3ccccc32)N1c1ccc(F)cc1 (stereo not given)	-7%	-7%
O=C1S/C(=C/c2ccccc2)C(=O)N1CC(O)Cn1c2ccccc2c2ccccc21 (stereo not given)	-81%	0%
O=C(Nc1nc(-c2ccc(Br)cc2)ns1)c1ccccc1F	?	-1%
Cc1cc(O)c(NC(=S)NC(=O)c2ccc(-c3ccc(Cl)cc3)o2)cc1C	16µM*	5%
Nc1nc2c(nc(Br)n2C2O[C@H]3COP(=O)(O)O[C@@H]3C2O)c(=O)[nH]1 (stereo not given in full)	3%	-5%
CCn1c(C(=O)Nc2c(C)cccc2C)cc2sc(Cl)cc21	9%	-4%
COc1ccc(-c2cc(-c3ccccc3)c(C#N)c(SCC(O)CS(=O)(=O)Cc3ccc(Cl)cc3)n2)cc1 (stereo not given)	?	7%
COc1cccc(/C=C/C(=O)Nc2ccc3nc(N4CCN(C)CC4)cc(C)c3c2)c1OC	-4%	-12%
O=C(CN(Cc1ccccc1)S(=O)(=O)c1ccc2c(c1)OCCO2)Nc1ccc2c(c1)OCCO2	20µM*	-1%
CCN(CC)c1ccc(NC(=O)CCS(=O)(=O)c2ccc3c(c2)oc(=O)n3C)c(C)c1	0%	0%
COc1ccc(NC(=O)C(C)n2nnc3sc(-c4ccccc4)cc3c2=O)cc1Cl (stereo not given)	25µM*	-12%
Cc1ccc(CNC(=O)C2CCN(S(=O)(=O)c3c(C)noc3/C=C/c3cccs3)CC2)cc1	0%	-5%
O=C1/C(=C\c2ccccn2)SC(=S)N1Nc1ncc(C(F)(F)F)cc1Cl	6%	13µM*
O=[N+]([O-])c1cc(C(F)(F)F)cc([N+](=O)[O-])c1N1CCN(S(=O)(=O)c2ccccc2)CC1	-4%	-7%
CCNc1ccc(C(=O)OCC(=O)c2cc(C)n(Cc3ccc4c(c3)OCO4)c2C)cc1[N+](=O)[O-]	16µM*	-3%
Cc1ccc(C(=O)COC(=O)c2ccccc2NC(=O)c2ccccc2)cc1[N+](=O)[O-]	?	-3%
COc1ccc(-c2nnc(Nc3ccc(OCC(N)=O)cc3)c3ccccc23)cc1	-4%	-6%
O=C(N/N=C/c1cccc([N+](=O)[O-])c1)c1cccs1	-3%	-5%
O=C1c2ccccc2C(=O)C1(c1ccccc1)N1CCN(c2cccc(C(F)(F)F)c2)CC1	-11%	-3%
CCn1c(CN2CCCCC2)nc2cc(NC(=O)COc3ccccc3C(C)(C)C)ccc21	11%	5%
Cc1ccc(/C=C/C(=O)Nc2sc3c(c2C#N)CCCC3)o1	7.9µM*	-5%
COc1ccc(COc2cc(-c3cccc(OC)c3)nc3ccc(NC(=O)c4ccc(OC)cc4)cc23)cc1	7.9µM*	2%
SMILES	Cruzain inh noDet	Cruzain inh Det
CCOC(=O)Nc1ccc2c(CN3CCN(S(=O)(=O)c4ccccc4)CC3)cc(=O)oc2c1	13µM*	-1%
O=C(Nc1cccc(F)c1)C1CCN(S(=O)(=O)c2ccc3[nH]c4c(c3c2)CCCCC4)CC1	16µM*	1%
CCOC(=O)c1sc2ccccc2c1S(=O)(=O)Nc1ccc(OC)c(Cl)c1	-12%	-8%
CCCOc1ccc(C(=O)Nc2cccc(NC(=O)c3ccc(Cl)cc3Cl)c2)cc1	?	2%
COc1ccc(Cn2c(SCC(=O)NCc3ccc(Cl)cc3)nc3ccsc3c2=O)cc1	-1%	-2%
Cc1ccc(S(=O)(=O)N(CC(=O)N=Nc2c(O)[nH]c3ccccc23)c2cccc(C)c2)cc1	-22%	-1%
CC(C)(C)C(=O)Cn1c(=O)n(CCCCCC(=O)NCc2ccccc2Cl)c(=O)c2sccc21	10%	-11%

Screening data: PubChem, National Center for Advancing Translational Sciences (NCATS)
